According to ChEMBL document CHEMBL4513216, “Probing the Open Global Health Chemical Diversity Library for Multistage-Active Starting Points for Next-Generation Antimalarials” (ACS Infect Dis, 2020):
Screen size: about 68,000 compounds; about 2,700 (4%) showed an effect of 50% or more. The sample as a whole holds a higher share of strong results than the screen did.

Tested on: Plasmodium berghei
Experiment: Screen against P. berghei liver stage (PbLuc), transformed with Luciferase, at 2uM
Format: functional, HepG2
Conditions: tested at 2 uM

**Q.** `Cc1nc(CCNC(Cc2ccncc2)C(F)(F)F)cs1` (centres undefined) was tested. Which INHIBITION did it give?
**A.** Its INHIBITION is -2.89%.

**Q.** With `Cc1ccc(N2C[C@H]3OCC[C@H]3[C@H](C(=O)NCc3ccco3)C2)nn1` as the compound, how does the INHIBITION read?
**A.** The INHIBITION was 65.78%.

**Q.** For `Cc1nc(C)n(CC2CCCN(c3ncnc4ccsc34)C2)n1` (centres undefined), which INHIBITION is on record?
**A.** The INHIBITION was -20.93%.

**Q.** For `CN(C)C(=O)c1cc2c(s1)CCN(C(=O)CCCN1CCCCC1)C2`, which INHIBITION is on record?
**A.** The INHIBITION was 17.2%.

**Q.** `Cc1cnn(CC2CCCN2Cc2nnc(C(C)C)o2)c1` (centres undefined) was tested. Which INHIBITION did it give?
**A.** The INHIBITION was -12.82%.

**Q.** How did the INHIBITION turn out when `CO[C@H]1CCN(C(=O)c2ccsc2)[C@@H]2CN(CC3CC3)C[C@H]12` was run?
**A.** Its INHIBITION is -1.45%.

**Q.** Which INHIBITION does the source give for `Cc1cc(C)cc(NC(=O)N(CCC#N)CCCN(C)C)c1` here?
**A.** Its INHIBITION is 53.81%.

**Q.** How did the INHIBITION turn out when `c1cc(CNCC2OCCc3cn(CC4CCOCC4)nc32)ccn1` (centres undefined) was run?
**A.** Its INHIBITION is -66.93%.

**Q.** For `Cc1ccc(C(=O)NC2CCCN(C)C2)c(=O)[nH]1` (centres undefined), which INHIBITION is on record?
**A.** Its INHIBITION is 52.84%.

**Q.** With `CCc1ccc(NC(=O)N2C[C@H]3CC[C@@]4(N=C(C)N(C)C4=O)[C@H]3C2)cc1` as the compound, how does the INHIBITION read?
**A.** The INHIBITION was 17.4%.

**Q.** How did the INHIBITION turn out when `CC(C)CCN1CCCC12Cc1ccccc1CNC2=O` (centres undefined) was run?
**A.** The INHIBITION was -6.64%.

**Q.** For `c1cc(OCc2ccc3c(c2)OCO3)ccc1CNC1CC1`, which INHIBITION is on record?
**A.** The INHIBITION was 1.13%.

**Q.** How did the INHIBITION turn out when `Cn1ccc(C(=O)N2CCC3(CCN3c3ncccn3)C2)n1` (centres undefined) was run?
**A.** Its INHIBITION is 53.38%.

**Q.** For `O=C(NCCCO)c1cc(-c2cc[nH]n2)n2ccccc12`, which INHIBITION is on record?
**A.** The INHIBITION was -50.4%.

**Q.** `CC(C)(C)c1cn(C2CCN(C(=O)c3cncnc3)CC2)nn1` was tested. Which INHIBITION did it give?
**A.** The INHIBITION was 40.83%.

**Q.** Which INHIBITION does the source give for `Cc1nnsc1C(=O)NCc1cccnc1N1CCCC(O)C1` (centres undefined) here?
**A.** The INHIBITION was 41.59%.

**Q.** `CS(=O)(=O)N1CC[C@]2(O)CCN(CCCC(=O)c3ccccc3)C[C@@H]2C1` was tested. Which INHIBITION did it give?
**A.** Its INHIBITION is -30.08%.

**Q.** For `Cc1cccc(NCC(=O)Nc2cc(F)ccc2F)c1C(N)=O`, which INHIBITION is on record?
**A.** The INHIBITION was 38.91%.

**Q.** How did the INHIBITION turn out when `Cc1cnc(C)c(N2C[C@H]3OC(=O)N(C4CCCC4)[C@H]3C2)n1` was run?
**A.** Its INHIBITION is 12.59%.

**Q.** For `CCn1cnnc1CNC(=O)c1ccc(Cl)cc1F`, which INHIBITION is on record?
**A.** The INHIBITION was 39.32%.

**Q.** With `Cn1cc(N2CCC(NC(=O)c3c(F)cccc3F)C2=O)cn1` (centres undefined) as the compound, how does the INHIBITION read?
**A.** Its INHIBITION is 31.98%.

**Q.** For `CC(=O)Nc1ccc(F)c(S(=O)(=O)NC(C)(C)C)c1`, which INHIBITION is on record?
**A.** The INHIBITION was -1.87%.

**Q.** For `O=C1O[C@@H]2CN(c3cnccn3)C[C@@H]2N1CCCc1ccc(F)cc1`, which INHIBITION is on record?
**A.** The INHIBITION was 51.96%.

**Q.** For `CCOc1cccc2c1OCC(C(=O)NS(=O)(=O)c1cncc(Br)c1)=C2`, which INHIBITION is on record?
**A.** The INHIBITION was 51.94%.

**Q.** `O=C(c1cccnc1)N(CCO)Cc1cc(Br)ccc1F` was tested. Which INHIBITION did it give?
**A.** The INHIBITION was -12.09%.

**Q.** With `CC(c1ccc(-c2cnc(N)nc2)cc1)N1CCOCC1` (centres undefined) as the compound, how does the INHIBITION read?
**A.** The INHIBITION was 41.78%.

**Q.** For `CN(Cc1ccn[nH]1)Cc1c[nH]nc1-c1ccc(F)cc1`, which INHIBITION is on record?
**A.** Its INHIBITION is -35.45%.

**Q.** How did the INHIBITION turn out when `O=C(Cc1ccc(F)cc1)NCCNS(=O)(=O)C1CCCC1` was run?
**A.** The INHIBITION was -36.61%.

**Q.** With `CC(C(=O)N(C)C)N1CCCN(C(=O)Oc2ccccc2)CC1` (centres undefined) as the compound, how does the INHIBITION read?
**A.** Its INHIBITION is 10.43%.

**Q.** Which INHIBITION does the source give for `CCN(Cc1cc(F)c(OC)c(Cl)c1)Cc1noc(CC(C)C)n1` here?
**A.** Its INHIBITION is 71.91%.

**Q.** With `Cc1nc(-c2nnc[nH]2)sc1C(=O)N1CCCC1c1ccsc1` (centres undefined) as the compound, how does the INHIBITION read?
**A.** The INHIBITION was -26.81%.

**Q.** How did the INHIBITION turn out when `CNC(=O)CCOC(=O)c1cccc(-n2cccn2)c1` was run?
**A.** The INHIBITION was 55.25%.

**Q.** How did the INHIBITION turn out when `CCN(CCn1cccn1)Cc1nc(-c2cccc(C)c2)oc1C` was run?
**A.** Its INHIBITION is 65.76%.

**Q.** With `Cc1cccc(-n2nc(CC(C)C)nc2CCC(=O)N(C)C)c1` as the compound, how does the INHIBITION read?
**A.** Its INHIBITION is 8.13%.

**Q.** Which INHIBITION does the source give for `c1ccc(SCCN2CCN(CCn3cncn3)CC2)cc1` here?
**A.** The INHIBITION was 30.62%.

**Q.** With `CN(C)C(=O)c1ccc(C2CCCN2C(=O)CCC2=NNC(=O)CC2)s1` (centres undefined) as the compound, how does the INHIBITION read?
**A.** The INHIBITION was -11.64%.

**Q.** `CN1CCN(C(=O)[C@H]2C[C@H]3[C@H](CCN3Cc3nccs3)O2)CC1` was tested. Which INHIBITION did it give?
**A.** The INHIBITION was 37.54%.

**Q.** For `CCCc1nc(CN2CCN(C(C)c3nc(C4CC4)no3)CC2)no1` (centres undefined), which INHIBITION is on record?
**A.** The INHIBITION was 50.18%.

**Q.** Which INHIBITION does the source give for `Cc1cc(C(=O)NCC(C)C)c2c(C3CCCN3)noc2n1` (centres undefined) here?
**A.** The INHIBITION was -14.61%.

**Q.** How did the INHIBITION turn out when `CCCc1ccc2oc(C(=O)N3CCN(CCOC)CC3)c(C)c2c1` was run?
**A.** Its INHIBITION is -28.65%.

**Q.** For `Cc1ccc(CNC2(Cc3cc(-c4ccc(F)cc4)on3)COC2)o1`, which INHIBITION is on record?
**A.** The INHIBITION was 44.15%.

**Q.** How did the INHIBITION turn out when `CC(O)C1CCN(C(=O)Nc2nc(-c3ccccc3)ns2)CC1` (centres undefined) was run?
**A.** Its INHIBITION is -65.84%.

**Q.** `c1ccc(C2CCN(c3ncnc4c3CCNC4)CC2)cc1` was tested. Which INHIBITION did it give?
**A.** The INHIBITION was -3.14%.

**Q.** `CC(=O)c1ccc(-c2cnn(CC(=O)Nc3cc(C)nn3C)c2)nc1` was tested. Which INHIBITION did it give?
**A.** The INHIBITION was 36.09%.

**Q.** How did the INHIBITION turn out when `COc1ncc(CN(C)C2CCN(C(C)C)CC2)cn1` was run?
**A.** Its INHIBITION is 36.08%.

**Q.** Which INHIBITION does the source give for `Cc1nc(C)c(CC(=O)N2C[C@H]3CC[C@@H](C2)N(CC2CC2)C3)s1` here?
**A.** The INHIBITION was -38.36%.

**Q.** How did the INHIBITION turn out when `CCc1noc(CNCCn2cc(C)cn2)n1` was run?
**A.** Its INHIBITION is -24.75%.

**Q.** `c1ccc(COC[C@]23COC[C@H]2CN(c2ncccn2)C3)nc1` was tested. Which INHIBITION did it give?
**A.** The INHIBITION was -19.09%.

**Q.** `Cc1nnsc1C(=O)N1CC[C@H](c2ccccc2)[C@@H]2[C@H]1CCCCN2C` was tested. Which INHIBITION did it give?
**A.** The INHIBITION was 22.81%.

**Q.** `CC(C)(C)c1nc(CC(=O)Nc2cnccc2O)cs1` was tested. Which INHIBITION did it give?
**A.** Its INHIBITION is -5.75%.

**Q.** `CCn1nc(C)c(NC(=O)CN2CCC(c3ccccc3Cl)C2)c1C` (centres undefined) was tested. Which INHIBITION did it give?
**A.** Its INHIBITION is 50.9%.

**Q.** Which INHIBITION does the source give for `CCN(CC)C(=O)c1ccc(CNc2ncc(C#N)cc2Cl)cc1` here?
**A.** The INHIBITION was 27.52%.

**Q.** `CN(C)c1cc(CNCc2cccc3c2OCCO3)ccn1` was tested. Which INHIBITION did it give?
**A.** The INHIBITION was -15.64%.

**Q.** With `Cc1nc(C)n(CC2CCCCN2CCCS(C)(=O)=O)n1` (centres undefined) as the compound, how does the INHIBITION read?
**A.** The INHIBITION was -12.84%.
